From PubChem BioAssay
This is a sample that favours compounds with a hit; in the whole collection about 0.33% have one here.
FXIIa single: blocks human coagulation factor XIIa activity; P00748; purified human FXIIa, AMC substrate fluorescence, 2 h; inhibition, % at 10 µM; hit rate 0.2% among 33,000; AID 701; in the data active = inhibition above about 30%
Target sequence (P00748 20-372 limits assumed): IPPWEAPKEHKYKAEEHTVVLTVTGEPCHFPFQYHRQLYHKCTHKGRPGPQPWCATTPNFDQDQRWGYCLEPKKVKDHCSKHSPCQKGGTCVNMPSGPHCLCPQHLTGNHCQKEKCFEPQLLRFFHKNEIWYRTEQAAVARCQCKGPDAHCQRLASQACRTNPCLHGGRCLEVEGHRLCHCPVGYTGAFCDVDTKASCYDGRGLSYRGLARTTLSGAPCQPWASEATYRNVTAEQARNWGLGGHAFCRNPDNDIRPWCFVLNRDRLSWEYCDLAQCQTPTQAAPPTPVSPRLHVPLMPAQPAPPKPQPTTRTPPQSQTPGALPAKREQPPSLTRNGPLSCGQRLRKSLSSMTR
Target sequence (P00748 373-615 limits assumed): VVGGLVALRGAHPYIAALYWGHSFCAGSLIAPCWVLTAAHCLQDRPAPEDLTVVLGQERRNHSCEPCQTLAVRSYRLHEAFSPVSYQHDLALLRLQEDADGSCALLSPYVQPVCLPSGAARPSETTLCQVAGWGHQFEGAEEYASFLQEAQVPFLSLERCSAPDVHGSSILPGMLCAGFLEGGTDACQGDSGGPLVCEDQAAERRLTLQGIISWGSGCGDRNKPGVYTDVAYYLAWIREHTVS
FXIa single inh: inhibitors of human coagulation factor XIa; P03951; purified human FXIa, fluorogenic AMC substrate cleavage; inhibition, % at 10 µM; hit rate 0.3% among 33,000; AID 687;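 active = inhibition above 40% in the primary screen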
A number is an active result; 0 = inactive.

SMILES	FXIIa single	FXIa single inh
COc1ccc(N=C2SCCCN2C)cc1	0	0
CN(C)CCc1nc2ccccc2c(=O)n1-c1ccccc1	0	0
CCOC(=O)c1c(C)n(Cc2ccccc2)c2ccc(OCC(O)Cn3nc(C)cc3C)cc12 (stereo not given)	0	101
CCN1CCN(CC(=O)c2c(C)n(Cc3ccccc3)c3ccc(OC)cc23)CC1	0	0
CCCc1nc2ccccc2c(=O)n1-c1ccc(OC)cc1	0	42
CCCCN1C(=O)C(C2c3ccccc3C(=O)N2Cc2ccccc2)C(=O)NC1=S (stereo not given)	0	0
